Data on 40 compounds can be found in PubChem BioAssay (NCI).

Compounds without any hit were thinned out: in the full panel of roughly 83,000, 20% have a hit.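 Negative percent growth values reflect cell death: -40 means 40% of the cells present at the start died, and -100 means all died.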 Unmarked numbers belong to inactive results. Calls of active or inactive are those of the source. Rule for the calls: active = growth percent below 10; inactive = the rest.

The assay has as its system HL-60(TB) leukemia. Nature of the assay: NCI-60 one-dose screen, 48 h (100 = growth as untreated, 0 = no growth, -100 = all killed). To be noted: 10 µM unless noted.
As for `Clc1cccc(-c2nc(-c3cccs3)no2)c1`, the growth is 98.4%.

`CC(=O)c1sc2sc(C(C)=O)c(C)c2c1C`: the growth was 90.1%.

Regarding `C=CCCCCCCCCC(=O)OC(C)C`, the growth is 117%. `CCn1cc(CNc2ccc(C(=O)Nc3cc4cc(OC)c(OC)cc4c(C)n3)cc2)c(C)n1`: the growth was 0.232% (active). Take `CC1=C[S+](c2ccccc2)c2cccc3cc4ccccc4c1c23` (stereo not given): the growth is -50.3% (active). `O=C(Nc1ccc(Cl)cc1)c1cc2cc(F)ccc2cc1O`: the growth was -4.75% (active).

In the case of `COC(=O)c1ccc2[nH]c(O)c(C(=Nc3ccc(N(C)C(=O)CN4CCN(C)CC4)cc3)c3ccc([N+](=O)[O-])cc3)c2c1`, the growth was 11.6%. For `COc1cccc(-c2nc3sccn3c2-c2ccnc(NCCN3CCCN(C)S3(=O)=O)n2)c1`, the growth was 105%.

As for `Fc1cnc(NC2CC2)nc1-c1cnc2ccc(N3CCOCC3)cn12`, the growth is -15.5% (active). With `Oc1ccc(CCC2CCNc3ccccc32)cc1` (stereo not given), the growth is 86.9%. For the compound `C/C(=N\NC(N)=S)C(C)(C)O`, the growth is 102%.

As to `O=C1/C(=C/c2ccc(O)cc2)COc2ccc(O)cc21`, the growth is 96.2%.

With `COc1ccc(OC)c(C2C(C#N)=C(N)Oc3cc(O)ccc32)c1` (stereo not given), the growth is 88.6%. `COc1ccc(S(=O)(=O)NCCNc2nccc(-c3c(-c4cccc([N+](=O)[O-])c4)nc4sccn34)n2)cc1`: the growth is 110%. In the case of `C=C(C)[C@@H]1CC[C@]2(CO)CC[C@]3(C)[C@H](CC[C@@H]4[C@@](C)(CCCN)[C@H](C(=C)C)CC[C@]43C)[C@@H]12`, the growth is -54.7% (active). For `COc1ccc(NC(=O)c2sc3nc(C)c(C(C)=O)cc3c2N)cc1`, the growth was 94%.

Take `COC(=O)CCC1=C(C)C(C)=N/C1=C\c1[nH]c(-c2ccc[nH]2)cc1OC`: the growth was -21.8% (active). With `CCCCCc1c(C)[nH]c(/C=C2\N=C(c3ccc[nH]3)C=C2OCc2ccccc2)c1C`, the growth is -47.5% [100 µM] (active).

As to `COc1c(B(O)O)cccc1-c1cc(C)c2c(ccc3[nH]ncc32)n1`, the growth was 23.8%. In the case of `CN(Cc1ccccc1)c1nc(Cl)c(C2CC(c3ccc(F)cc3)=NN2C=O)s1` (stereo not given) it was 102%; in that of `O=C(O)COc1ccc(F)cc1`, 94.2%.

`C=CCn1c(-c2ccc(-c3nc4ccc(C)cc4[nH]3)cc2)n[nH]c1=S`: the growth was 110%. As for `C=C(C(=O)c1ccccc1)C(NC(C)(C)C)c1ccccc1` (stereo not given), the figure is -14.7% (active). As for `O=[N+]([O-])c1ccc(N=Nc2ccc(O)cc2O)cc1`, the growth was 32.5%. On to `CC(O)C(F)(F)C(F)(F)C(F)(F)F` (stereo not given), for which the growth is 101%. Consider `Oc1[nH]c2ccc(Cl)cc2c1/C=c1/ccc2c(c1)N=C(c1ccc(F)cc1)N=2`, for which the growth is 51.5%. Turning to `COc1cc(NC(C)CCCN2C(=O)c3ccccc3C2=O)c2nccc(C)c2c1OC` (stereo not given), the growth is 9.5% (active).

As for `O=C1C2=C(Nc3cc([N+](=O)[O-])ccc3N2)OC1c1c2ccccc2cc2ccccc12` (stereo not given), the growth was 14.2%. As to `O=C1/C(=C\c2ccco2)SC(=S)N1CCc1ccc(O)cc1`, the growth was 76.3%.

For the compound `CCOc1ccccc1CN1CCc2nc3cc(C(C)(C)C)[nH]n3c(=O)c2C1`, the growth is 99.4%.

Take `COc1cc(C2NN=C3c4ccccc4CCC32)cc(OC)c1OC` (stereo not given): the growth is 74.1%. In the case of `C=CCN(/C=C1/C(=O)O[C@H](COC)[C@@]2(C)C1=C(O)C(=O)C1=C2[C@H](OC(C)=O)C[C@]2(C)C(=O)CC[C@@H]12)CC=C`, the growth is 5.66% (active). Regarding `CCOC(=O)CSCCC#N`, the growth was 118%. As for `C=C1C(=O)O[C@H]2[C@H]1CC/C(COC(=O)c1ccccc1)=C\CC[C@@]1(C)O[C@@H]21`, the figure is -59.5% (active); as for `C(=C\c1n(Cc2ccc3ccccc3c2)c(-c2ccccc2)c(-c2ccccc2)[n+]1Cc1ccc2ccccc2c1)/c1ccccc1`, -42% (active); as for `C=C(C)C1CC(O)C2(C)CCCC3C2C1CC(C)C3(C)CC/C(C)=C/C(O)C1CCC(=O)c2c(OC)cc(OC)cc21` (stereo not given), 22.4%.

Take `COc1ccc(N2CCN(CC(=O)N3CCN(c4nnc(-c5ccccc5)c(-c5ccccc5)n4)CC3)CC2)cc1`: the growth was -36.3% (active). In the case of `Cn1cc(-c2csc(-c3ccccc3)n2)c2cccnc21` it was 3.19% [100 µM] (active); in that of `Cc1cccc(NC(=O)Nc2ccc(-c3ccc4c(c3)NC(=O)/C4=C\c3ccc[nH]3)cc2)c1`, 75.1%. In the case of `Cc1c(-c2csc(-n3nc(C(F)(F)F)cc3C(F)(F)F)n2)no[n+]1[O-]` it was 97%.
